Screening results: PubChem BioAssay, National Center for Advancing Translational Sciences (NCATS)
SW480 rereplic – inducers of DNA re-replication in SW480 colon cancer cells; SW480 DNA re-replication, Hoechst DNA content imaging, 48 h; Potency, µM (doses to about 46.1 µM), actives largely listed as activators; actives 1.8% (n = 340,000); AID 624297; note: nearly all actives have a fitted effect of over 55% in size
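Image-based read-out: total Hoechst fluorescence of nuclei (405 nm excitation, 500-530 nm emission), with hits raising the fraction of high-intensity nuclei. SW480 colon cells incubated 48 hr with compounds at 37 C.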
IL-1B inflam inh – inhibitors of inflammasome signaling (IL-1 beta secretion) | THP-1 LPS/ATP IL-1B secretion, AlphaLISA, 16 h; hits give low values | activity change, % at 57.5 µM | actives 4.7% (n = 360,000); in the data active = activity change below about -50%; inconclusive = mostly about -30% to -49%
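Secreted IL-1B measured by AlphaLISA bead assay after 16 h compound exposure of THP-1 cells; compounds (final up to 57.5 uM) added 1 h before LPS (250 ng/mL) and ATP (1.25 mM) stimulation; lower signal means less secretion.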
KB-V1 MDR tox – KB-V1 MDR subline cytotoxicity; KB-V1 MDR cells viability, CellTiter-Glo, 72 h; Potency, µM (series often up to 46.1 µM), actives largely listed as cytotoxic; actives 3.4% (n = 400,000); note: nearly all actives have a fitted effect of over 60% in size
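Potencies derive from concentration-effect curves fitted to normalized luminescence (CellTiter-Glo) of KB-V1 cells treated for 72 h at 37 degrees C in phenol-red-free DMEM containing 10% FBS.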
KB-3-1 tox – KB-3-1 parental cell cytotoxicity. actives 1.4% (n = 400,000). KB-3-1 viability, CellTiter-Glo ATP luminescence, 72 h. Potency, µM (titrated, usually from 46.1 µM), hits mostly cytotoxic; note: nearly all actives have a fitted effect of over 60% in size
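Cytotoxicity in the drug-sensitive parental line KB-3-1 was scored as loss of CellTiter-Glo luminescence following 72 h incubation with compound. Values come from curve fitting of normalized concentration-response data.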
MCF10A rereplic – induces DNA re-replication in MCF 10a normal breast cells | actives 2.9% (n = 350,000) | AID 624296 | MCF 10A DNA re-replication, Hoechst nuclear intensity, 48 h | Potency, µM (series often up to 46.1 µM), hits mostly activators; note: nearly all actives have a fitted effect of over 50% in size
A number is an active result. Shown are actives, neighbours in structure and some others; about 9.9% of the full set was active somewhere. Unless noted, calls come from the whole dose curve; as a rule, active = well fitted curve in the direction sought with a large enough effect; inconclusive = small, poorly fitted or top-dose-only effect, or another doubt; inactive = no such curve, though single readings can be large; an effect the other way counts as inactive or inconclusive.

For CCN1c2ccccc2-c2nc(SCC(=O)Nc3cccc(C)c3C)ncc2S1(=O)=O the results were KB-V1 MDR tox inactive and KB-3-1 tox inactive.
`Cc1cc(C)cc(-n2ccnc2SCC(=O)c2c(N)n(C3CC3)c(=O)[nH]c2=O)c1` gave SW480 rereplic inactive, IL-1B inflam inh inactive, KB-V1 MDR tox inactive, KB-3-1 tox inactive and MCF10A rereplic inactive.
`O=C(CSCC(=O)NN=Cc1ccccc1O)NN=Cc1ccccc1O` gave SW480 rereplic inconclusive, IL-1B inflam inh inactive and MCF10A rereplic 14.6µM.
`Cc1ccc(SC2=C(Sc3ccc(C)cc3)C(=O)c3ccccc3C2=O)cc1` gave SW480 rereplic 8.2µM, IL-1B inflam inh -74, KB-V1 MDR tox inactive, KB-3-1 tox inactive and MCF10A rereplic 3.3µM.
For Cn1ccc2ccc(C3=CC(=O)C[C@H](c4ccc(F)cc4)C3)cc21 the results were SW480 rereplic inactive, IL-1B inflam inh inactive, KB-V1 MDR tox inactive, KB-3-1 tox inactive and MCF10A rereplic inconclusive.
Cc1ccc2nc(-c3ccccc3)c(CN3CCOCC3)n2c1 was read as SW480 rereplic inactive, IL-1B inflam inh inactive, KB-V1 MDR tox inactive, KB-3-1 tox inactive and MCF10A rereplic 0.651µM.
COc1ccc(-c2[nH]c(-c3ccc(C(=O)O)cc3)nc2-c2ccccc2)cc1 was read as SW480 rereplic inactive, IL-1B inflam inh inactive, KB-V1 MDR tox inactive, KB-3-1 tox inactive and MCF10A rereplic inactive.
COc1cc(/C=N/Nc2ncc(C(F)(F)F)cc2Cl)cc(OC)c1OC was read as SW480 rereplic 7.3µM, IL-1B inflam inh inactive, KB-V1 MDR tox inconclusive, KB-3-1 tox inactive and MCF10A rereplic inconclusive.
`Cc1ccc([C@H]2C(C#N)=C(N)Oc3cc(C)oc(=O)c32)o1` gave SW480 rereplic inconclusive, IL-1B inflam inh -106.2, KB-V1 MDR tox inactive, KB-3-1 tox inactive and MCF10A rereplic inconclusive.
For COc1cccc(-c2cccc(NC(=O)C3CCN(Cc4nccs4)CC3)c2)c1 the results were SW480 rereplic inactive, IL-1B inflam inh inactive, KB-V1 MDR tox inconclusive, KB-3-1 tox inactive and MCF10A rereplic inactive.
For Cc1ccc(C)c2c1cc(C)c1nnc(SCC(=O)Nc3nc4c(s3)CCCC4)n12 the results were SW480 rereplic inactive, IL-1B inflam inh inactive, KB-V1 MDR tox inactive, KB-3-1 tox inactive and MCF10A rereplic 21µM.
`O=C(Nc1sc2c(c1C(=O)O)CCCC2)c1cccs1` gave SW480 rereplic inactive, IL-1B inflam inh inactive, KB-V1 MDR tox inactive, KB-3-1 tox inconclusive and MCF10A rereplic inactive.
`Cc1c(Cl)cnc(NC(=O)COC(=O)c2cccc(S(=O)(=O)N3c4ccccc4CC3C)c2)c1Cl` (stereo not drawn) gave SW480 rereplic inactive, IL-1B inflam inh inactive, KB-V1 MDR tox inactive, KB-3-1 tox inactive and MCF10A rereplic inconclusive.
Screening C(#Cc1ccccc1)CN1CCCCC1 returned SW480 rereplic inactive, IL-1B inflam inh inactive, KB-V1 MDR tox inactive, KB-3-1 tox inactive and MCF10A rereplic inactive.
`COc1ccc(S(=O)(=O)N2CCC3(CC2)OCCN3S(=O)(=O)c2c(C)cc(C)cc2C)cc1` gave SW480 rereplic inactive, IL-1B inflam inh inactive, KB-V1 MDR tox inactive, KB-3-1 tox inactive and MCF10A rereplic inactive.
For CCOC(=O)c1cc2c(=O)n3ccccc3nc2n(CCOC)c1=NC(=O)c1c(-c2c(F)cccc2Cl)noc1C the results were SW480 rereplic inconclusive, IL-1B inflam inh -55.1, KB-V1 MDR tox inconclusive, KB-3-1 tox inconclusive and MCF10A rereplic 18.4µM.
For C#C[C@]1(OC(C)=O)CCC2C3CCC4=CC(=O)CC[C@@H]4C3CC[C@@]21C (stereo partly drawn) the results were SW480 rereplic inactive, IL-1B inflam inh inactive, KB-V1 MDR tox 9.2µM, KB-3-1 tox inconclusive and MCF10A rereplic inactive.
Screening O=C(Cc1cc2ccccc2o1)NCc1ccc(F)cc1 returned SW480 rereplic inconclusive, IL-1B inflam inh inactive, KB-V1 MDR tox inconclusive, KB-3-1 tox inactive and MCF10A rereplic 12µM.
Screening COCCNc1c(-c2cc3ccc(C)c(C)c3[nH]c2=O)nc2ccccn12 returned SW480 rereplic inactive, IL-1B inflam inh -58.8, KB-V1 MDR tox inconclusive, KB-3-1 tox inactive and MCF10A rereplic inactive.
Screening N#C/C(=C\c1cn(Cc2ccccc2F)c2ccccc12)C(=O)NCc1ccco1 returned SW480 rereplic inactive, IL-1B inflam inh inactive, KB-V1 MDR tox inactive, KB-3-1 tox inactive and MCF10A rereplic 18.4µM.
Fc1ccc(/C=C2\CCCC3=C2Nc2ncnn2C3c2ccc(F)cc2)cc1 (stereo not drawn) was read as SW480 rereplic 23µM, IL-1B inflam inh -122, KB-V1 MDR tox inconclusive, KB-3-1 tox 21µM and MCF10A rereplic 5.8µM.
COCCCNC(=O)C[C@H]1C[C@H](C(=O)N2CCCCC2)[C@@]2(C)c3[nH]c4ccc(Cl)cc4c3CCN2C1=O was read as SW480 rereplic inactive, IL-1B inflam inh inactive, KB-V1 MDR tox inactive, KB-3-1 tox inactive and MCF10A rereplic inactive.
`C/C(=N/OC(=O)c1ccc(C(F)(F)F)cc1)c1oc(C)nc1C` gave SW480 rereplic inactive, IL-1B inflam inh inactive, KB-V1 MDR tox inactive, KB-3-1 tox inactive and MCF10A rereplic inactive.
COC(=O)c1ccc([N+](=O)[O-])cc1N1C(=O)C2C3CCC(C3)C2C1=O (stereo not drawn) was read as SW480 rereplic inactive, IL-1B inflam inh inactive, KB-V1 MDR tox inactive, KB-3-1 tox inactive and MCF10A rereplic inactive.
Screening Cc1sc2nc(C3CC3)nc(SCC(=O)N3c4ccccc4CC3C)c2c1C (stereo not drawn) returned SW480 rereplic 14.6µM, IL-1B inflam inh inactive, KB-V1 MDR tox 5.8µM, KB-3-1 tox inactive and MCF10A rereplic 9.2µM.
For Nc1nc(COc2ccc(F)cc2Cl)nc(N2CCCCC2)n1 the results were SW480 rereplic inactive, IL-1B inflam inh inactive, KB-V1 MDR tox inactive, KB-3-1 tox inactive and MCF10A rereplic inactive.
Screening Cc1ccccc1OCCNc1cc(N2CC(C)NC(C)C2)ccc1[N+](=O)[O-] (stereo not drawn) returned SW480 rereplic inactive, IL-1B inflam inh inconclusive, KB-V1 MDR tox 21µM, KB-3-1 tox inconclusive and MCF10A rereplic inactive.
`Clc1ccccc1CN1CCc2nc(N3CCN(c4ncccn4)CC3)ncc2C1` gave KB-V1 MDR tox 18µM and KB-3-1 tox inconclusive.
For COc1cc(C2Nc3ccc4ncccc4c3C3=C2C(=O)CCC3)ccc1O (stereo not drawn) the results were SW480 rereplic 21µM, IL-1B inflam inh inactive, KB-V1 MDR tox inactive, KB-3-1 tox 3.3µM and MCF10A rereplic 16µM.
CCOc1cccc(CC(=O)N2CCc3c([nH]c4ccc(OC)cc34)C2c2ccc(F)cc2)c1OCC (stereo not drawn) was read as KB-V1 MDR tox inactive and KB-3-1 tox inactive.
`Cc1ccc2nc(C(C)(C)C)c(Cc3cccc(F)c3)n2c1` gave IL-1B inflam inh inactive, KB-V1 MDR tox inactive and KB-3-1 tox inactive.
For O=C(Nc1ccc2c(c1)C(=O)N(CC1CCCO1)C2=O)c1ccc(Cl)c(Cl)c1 (stereo not drawn) the results were SW480 rereplic inactive, IL-1B inflam inh inactive, KB-V1 MDR tox 21µM, KB-3-1 tox inactive and MCF10A rereplic inactive.
